Nrf2 ARE act = Nrf2 pathway activation; AREc32 ARE-luciferase reporter (MCF7-derived line), luminescence, 24 h; Potency, µM (doses to about 46.1 µM), inactives show top-dose activation, usual class: activators; 0.31% of 410,000 active; AID 624171; also: % of control where 0% means no effect; nearly all actives have a fitted effect of over 65% in size
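Quantitative high-throughput format: AREc32 reporter cells, 1000 per well, received compound by pin transfer and were incubated 24 hr at 37 deg C, 5% CO2, before Steady-Glo luminescence detection.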
Nrf2 block = blocks Nrf2 signaling | A549 ARE-Fluc reporter, luciferase luminescence, 18-24 h | Potency, µM (top dose mostly 46 µM), without a hit: at the highest dose activity change, negative = inhibition, usual class: inhibitors | 2.1% of 360,000 active; also: % is scaled to controls: 0 for no effect and ±100 for the full control effect; nearly all actives have a fitted effect of over 60% in size
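A549 ARE_Fluc cells, 5000/well, 5% FBS OPTI-MEM; compounds in dose-response, 18-24 h at 37 °C/5% CO2; CellTiter-Fluor viability read (Ex 405/Em 525), then BugLite luciferase luminescence = Nrf2 activity.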
ELG1 repair inh = inhibitors of ELG1-dependent DNA repair in HEK293T cells; 2.3% of 330,000 active; AID 504467; HEK293T ELG1-luciferase reporter, luminescence, 16 h; DNA damage induced by 5-fluorouridine; Potency, µM (titrated, usually from 46.1 µM), for the others: at the top dose activity change, negative = inhibition, actives largely listed as inhibitors; also: % is scaled to controls: 0 for no effect and ±100 for the full control effect; nearly all actives have a fitted effect of over 55% in size
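Quantitative HTS, concentration-response format. 2,000 cells/well co-treated with 5-fluorouridine and compound, 16 hr in 5% CO2 at 37 °C; ONE-Glo luminescence read after 30 min.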
A549 viability = counter-screen for Nrf2 inhibitors: cytotoxicity in A549 cells | A549 ARE-Fluc cells, CellTiter-Fluor viability, 18-24 h | 0.16% of 390,000 active | Potency, µM (titrated, usually from 46 µM), for the others: at the top dose activity change, negative = cytotoxicity, usual class: inhibitors; also: % is scaled to controls: 0 for no effect and ±100 for the full control effect
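Cytotoxicity counterscreen: CellTiter-Fluor fluorescence was measured in A549 ARE_Fluc cells after 18-24 h of compound exposure in a concentration series. The subsequent BugLite luminescent read reports ARE-luciferase activity.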
Numbers without * were called inactive; ? = inconclusive; · = no result shown; [ ] = remark or other dose. Only some compounds are listed: those with a hit (about 3.7% of all), similar ones and a draw of the others. Calls follow the shape of the dose curve; as a rule, active = well fitted curve in the direction sought with a large enough effect; inconclusive = small, poorly fitted or top-dose-only effect, or another doubt; inactive = no such curve, though single readings can be large; an effect the other way counts as inactive or inconclusive. Potency is read from the fitted curve at half-maximal effect.

SMILES	Nrf2 ARE act	Nrf2 block	ELG1 repair inh	A549 viability
CC(C)C(=O)Nc1cccc(NC(=S)NC(=O)c2ccccc2Cl)c1	2.6%	?	?	-11.5%
C=CS(=O)(=O)N(Cc1ccc(Cl)c(Cl)c1)C[C@@H](O)CO	14.2%	?	9.2µM*	-14.6%
CCN(C1CCCCC1)S(=O)(=O)c1ccc(S(=O)(=O)NCc2ccncc2)cc1	-0.7%	8.2µM*	?	-2.5%
Cc1nc2ccc(NS(=O)(=O)c3ccc(F)cc3F)cc2s1	0.0%	13µM*	0.2%	-0.3%
COc1ccc(NC(=O)CSCC(=O)N2c3ccccc3CCc3ccccc32)cc1	2.6%	-18.9%	6.9%	15.8%
COc1cccc(C2c3c(ncn(-c4ccccn4)c3=N)Oc3ccc4ccccc4c32)c1 (stereo not drawn)	·	?	·	-5.6%
COc1ccc(-c2nc3c(c4nnc(SC(C)C(=O)Nc5ccc(C)cc5)n24)COC(C)(C)C3)cc1 (stereo not drawn)	-0.8%	-23.0%	20.6µM*	-10.9%
On1c2c(c3c4nonc4ccc31)CCCC2	·	·	13µM*	·
CCCN1C(=O)/C(=C/c2ccc3c(c2)OCO3)NC1=S	2.5%	-14.1%	?	6.9%
CCn1ccc(=N)cc1	-0.4%	·	4.9%	-16.4%
COc1ccc(C(CNC(=O)c2c(C)nn(Cc3ccc(C)cc3)c2Cl)N2CCOCC2)cc1 (stereo not drawn)	-0.6%	-26.1%	20.6µM*	2.2%
O=C(COc1cc2oc(=O)c3c(c2cc1Cl)CCC3)NCc1ccccn1	-0.7%	3.7%	-4.2%	7.5%
Cc1cccc(NC(=O)C(Cc2ccccc2)NS(=O)(=O)c2ccc3c(c2)c(=O)n(C)c(=O)n3C)c1 (stereo not drawn)	0.3%	-3.7%	·	-12.3%
CN1CCN(CCNC(=O)Nc2ccccc2C(F)(F)F)CC1	-0.7%	·	15.4%	10.2%
Cc1cc2nn(-c3ccccc3)nc2cc1NC(=O)c1cccs1	7.08µM*	18.6%	?	-17.0%
CC1=C(C(=O)NCc2cccc(Br)c2)C2(CCCCC2)OC1=O	-0.3%	-11.0%	·	8.1%
COc1ccc(Br)cc1CNCc1c(C(=O)O)c(C)n(Cc2ccccc2C)c1C	0.6%	-9.6%	·	0.4%
CC(C)CCN(C(=O)c1csnn1)C(C(=O)NC1CCCC1)c1ccc(F)cc1 (stereo not drawn)	3.7%	23.1µM*	-10.4%	18.4µM*
CC(=O)N1c2ccc(S(=O)(=O)N3CCC(C(=O)Nc4cccc(F)c4)CC3)cc2CC1C (stereo not drawn)	2.0%	16.4µM*	?	-8.7%
CCCNC(=O)c1ccc(-n2c(-c3ccccc3)cc3c2CCC(C)C3)cc1 (stereo not drawn)	11.2µM*	?	·	-15.4%
CCOC(=O)C1=C(C)NC(=O)NC1C(C)C (stereo not drawn)	-1.2%	-16.6%	·	1.6%
Cc1nnc(Cc2ccco2)c2n[nH]c(C)c12	11.2µM*	·	·	·
CCOc1ccc(S(=O)(=O)Nc2cccc(C(=O)NCC(c3ccco3)N3CCCC3)c2)cc1 (stereo not drawn)	0.4%	0.7%	1.8%	-4.2%
O=C1CC(=O)Nc2cc(S(=O)(=O)Nc3ccc(F)cc3Cl)ccc2N1	0.3%	3.4%	-1.3%	3.1%
COc1ccc(CN2CCN(C(=O)c3cccs3)CC2)c(OC)c1OC	0.2%	-0.2%	20.6µM*	-1.3%
SMILES	Nrf2 ARE act	Nrf2 block	ELG1 repair inh	A549 viability
Cc1ccc(S(=O)(=O)N2CCOC2CNC(=O)C(=O)NCc2ccc(Cl)cc2)cc1 (stereo not drawn)	3.0%	?	23.1µM*	3.0%
CC(=O)Nc1ccc(S(=O)(=O)Oc2cccc(N3C(=O)C4CC=CCC4C3=O)c2)cc1 (stereo not drawn)	0.1%	?	23.1µM*	-7.7%
Cc1ccc(S(=O)(=O)/N=C2\C=C(Nc3ccc(O)cc3)C(=O)c3ccccc32)cc1	-3.8%	18.4µM*	10.3µM*	16.4µM*
COc1ccc(C2C(C(=O)c3cccs3)=C(O)C(=O)N2CCN2CCOCC2)c(OC)c1 (stereo not drawn)	0.2%	1.3%	11.8%	-0.8%
Cc1ccc(Nc2c(-c3cccnc3)nc3ccc(Cl)cn23)cc1	-0.3%	?	·	-10.5%
COc1cc(NC(=O)c2ccccc2)c(OC)cc1Cl	15.7%	-4.3%	-7.8%	-1.3%
Cc1ccc(NC(=O)Nc2nnc(N(C)C3CCCCC3)s2)c(Cl)c1	0.4%	-4.9%	·	3.9%
COc1cc2nc(/C=C/c3cc(OC)c(OC)c(OC)c3)sc2cc1SC	-0.7%	?	11.6µM*	?
Oc1ccccc1-n1nc2ccc3nonc3c2n1	10µM*	-0.6%	0.0%	0.6%
CCN(CC)C(=O)CSC(Nc1ccc(F)cc1)=C(C#N)C#N	5.7%	4.0%	-0.3%	-17.6%
COc1ccccc1N(CC(=O)NCCSCc1ccccc1)S(=O)(=O)c1ccccc1	-0.6%	·	·	·
CCCCCCC(=O)N1C/C=C\C(c2ccc(OC)cc2)N(Cc2ccc(F)cc2)C(=O)C1Cc1ccccc1 (stereo not drawn)	·	?	·	-17.5%
Cc1c(C(=O)N2CCc3ccccc3C2)sc2nc(-c3ccccc3)cn12	2.8%	-11.9%	20.6µM*	2.9%[1.84 µM]
CC(=O)c1sc(C(C)(C)C)cc1NC(=O)CCC(=O)O	-0.3%	-27.6%	2.8%	3.4%
N#Cc1ccsc1NC(=O)CSc1ncn[nH]1	0.9%	0.5%	27.2%	-14.9%[1.84 µM]
O=[N+]([O-])c1ccc(N2CCN(C(=S)NCc3ccc(Cl)cc3)CC2)cc1	-0.3%	16.4µM*	14.6µM*	?
Cc1ccc(/C=C2/Sc3ccccc3N(CC(=O)NCC3CCCO3)C2=O)cc1 (stereo not drawn)	0.1%	3.2%	-10.2%	-6.9%
CCCCOC(=O)c1cccc(NC(=O)/C=C/c2ccccc2Cl)c1	-1.8%	20.6µM*	·	-0.6%
C[C@@H]1[C@@H](Sc2ccccc2)CC(=O)O[C@@H]1c1ccc(-c2ccccc2)cc1	?	18.4µM*	·	-7.7%
O=C(COC(=O)c1c2c(nc3ccccc13)/C(=C/c1cccc([N+](=O)[O-])c1)CCC2)NC1CCS(=O)(=O)C1 (stereo not drawn)	0.6%[9.22 µM]	23.1µM*	7.31µM*	-3.7%
O=C(CCCN1C(=O)S/C(=C\c2ccccc2)C1=O)NNC(=O)c1ccccc1O	-3.0%	13µM*	?	1.8%
Cc1cc2oc(C(=O)N(Cc3ccc(N(C)C)cc3)Cc3ccco3)c(C)c2cc1Cl	4.0%	-7.9%	·	19.2%
Cc1ccc(NC(=O)c2cccc(NC(=O)N3CCSc4ncccc43)c2)cc1F	-1.1%	8.2%	·	2.1%
O=C(c1ccc(CS(=O)Cc2cccc(Cl)c2)o1)N1CCN(c2ccc(F)cc2)CC1 (stereo not drawn)	-0.3%	·	·	·
COc1ccc(Cn2c(SCc3ccc(C(=O)NC4CCCC4)cc3)nc3ccncc32)cc1	0.2%	16.4µM*	·	-14.4%
Cc1cc(NS(=O)(=O)c2ccc3c(c2)CCC(=O)N3)ccc1F	·	?	·	-2.7%
O=S(=O)(c1ccsc1)N1CC=C(c2ccccc2)CC1	-0.2%	?	20.5%	5.9%

High-throughput results deposited in PubChem by National Center for Advancing Translational Sciences (NCATS).
